# Assay outcomes from PubChem BioAssay.
# The list is not random: actives were taken first. Their share in the collection is about 2.5%.
# ULK1 inh: ULK1 kinase inhibitors, primary screen, biochemical, AlphaScreen | Serine/threonine-protein kinase ULK1 (Homo sapiens), O75385 | AlphaScreen Atg13 phosphorylation by ULK1, luminescence | inhibition, % at 5.96 µM | hit rate 1.9% among 30,000 | AID 1259251, 2017; in the data active means inhibition above about 43%;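 further: 0% = median of compound wells and 100% = no enzyme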
# Target sequence (O75385 whole entry, looked up): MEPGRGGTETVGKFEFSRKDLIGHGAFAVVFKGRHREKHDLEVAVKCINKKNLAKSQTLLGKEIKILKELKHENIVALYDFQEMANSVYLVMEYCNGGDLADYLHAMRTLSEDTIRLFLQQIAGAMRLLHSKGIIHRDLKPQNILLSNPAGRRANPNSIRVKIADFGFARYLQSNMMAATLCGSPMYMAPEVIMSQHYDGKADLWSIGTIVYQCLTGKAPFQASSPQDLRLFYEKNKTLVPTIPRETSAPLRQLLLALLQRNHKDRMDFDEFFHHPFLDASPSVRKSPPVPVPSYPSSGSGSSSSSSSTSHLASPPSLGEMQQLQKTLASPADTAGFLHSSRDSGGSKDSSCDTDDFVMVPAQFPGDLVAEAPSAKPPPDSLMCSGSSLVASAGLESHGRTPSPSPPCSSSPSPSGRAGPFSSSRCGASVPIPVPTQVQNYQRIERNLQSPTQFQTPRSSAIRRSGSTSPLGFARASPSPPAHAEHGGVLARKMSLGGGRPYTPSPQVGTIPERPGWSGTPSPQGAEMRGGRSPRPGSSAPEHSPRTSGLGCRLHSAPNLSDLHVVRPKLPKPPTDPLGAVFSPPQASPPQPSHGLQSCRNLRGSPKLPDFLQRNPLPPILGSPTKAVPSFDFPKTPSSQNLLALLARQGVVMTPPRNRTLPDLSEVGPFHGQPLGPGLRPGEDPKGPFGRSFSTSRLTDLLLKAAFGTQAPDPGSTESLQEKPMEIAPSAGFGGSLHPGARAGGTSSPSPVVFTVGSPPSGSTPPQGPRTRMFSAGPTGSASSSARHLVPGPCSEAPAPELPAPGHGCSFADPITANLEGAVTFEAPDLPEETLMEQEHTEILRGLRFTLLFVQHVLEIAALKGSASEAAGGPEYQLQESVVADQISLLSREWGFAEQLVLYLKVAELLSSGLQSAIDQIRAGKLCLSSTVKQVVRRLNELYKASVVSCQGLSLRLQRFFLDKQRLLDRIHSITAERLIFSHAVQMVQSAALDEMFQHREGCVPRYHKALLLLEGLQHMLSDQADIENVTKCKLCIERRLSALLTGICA
# ASK1 primary: ASK1 kinase inhibitors, primary screen, biochemical, AlphaScreen. Mitogen-activated protein kinase kinase kinase 5 (Homo sapiens), Q99683. inhibition, % at 7.44 µM. AlphaScreen MKK6 phosphorylation by ASK1, luminescence. hit rate 0.99% among 22,000; in the data active means inhibition above about 35%;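 further: 0% = median of compound wells and 100% = no enzyme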
# Starred values were filed as active, the others as inactive; . = no result shown.
SMILES,ULK1 inh,ASK1 primary
COc1ccc(CCNc2nc(Nc3nc4ccccc4n3C)nc3c2ncn3C2CCCCC2)cc1,14,19
COc1cc2nc(Nc3ccc(N4CCOCC4)cc3)nc(NCCCN3CCCC3=O)c2cc1OC,21,17
O=C(O)c1c(Cl)c(Cl)c(Cl)c(Cl)c1-c1c2cc(I)c(=O)c(I)c-2oc2c(I)c(O)c(I)cc12,45*,.
CC(C)(C)c1ncn(-c2ccc(Nc3nccc(-c4cc(Cl)nc(Cl)n4)n3)cc2)n1,-14,-8
Cc1ncn(-c2ccc(Nc3nccc(-c4ccc(N5CCOCC5)cc4)n3)cc2)n1,16,7
COc1ccc(CC(=O)Nc2cc(Nc3ccccc3C(=O)NC[C@H](O)C(=O)N(C)C)ccn2)cc1,10,-35
Nc1ccc(O)c(N)c1,40,.
CNC(=O)c1cc(F)ccc1Nc1cc(Nc2ccc(N3CCOCC3)cc2OC)ncc1C(F)(F)F,84*,17
Cc1cnc(NCCCN2CCCC2=O)nc1NCCCN1CCCC1=O,1,-2
N#Cc1cc(-c2ccnc(Nc3ccc(-n4cnc(C(F)(F)F)n4)cc3)n2)ccc1N1CCC(O)CC1,1,6
O=C(/C=C/c1ccccc1)Nc1nc(CC(=O)NCc2ccc(F)cc2)cs1,57*,.
CN(C)c1nc(NCc2ccccc2)nc(N/N=C/c2ccccc2C(F)(F)F)n1,-8,.
CCNc1ncc(C(=O)NC2CC2)s1,-2,2
Cn1nccc1Nc1nc2ccc(C(=O)NCc3cccc(C(F)(F)F)c3)cc2s1,-18,-12
Cc1ccc(-c2ncn(-c3ccc(Nc4ncc5ccc(-c6cnn(C)c6)cc5n4)cc3)n2)cn1,1,17
CN(c1ncccc1CNc1nc(Nc2ccc3c(c2)CC(=O)N3)ncc1C(F)(F)F)S(C)(=O)=O,78*,26
Cn1cc(-c2ccsc2-c2ccnc(Nc3ccc(N4CCOCC4)cc3)c2)cn1,-18,24
CC(=O)Nc1ccc(NC(=O)c2cccc(-c3ccc(C(=O)NC4CC4)cc3)c2)cc1,47*,9
c1ccc(CN2CCC(Nc3ncnc4nc(Nc5cnccn5)[nH]c34)CC2)cc1,12,-3
CCc1nnc(N/N=C/c2ccccc2Cl)n1N,48*,.
O=C(Nc1ccc2c(c1)OCO2)c1cccc(Nc2ccc(-n3ccnc3)cc2)c1,3,-5
CCN(CC)CCNC(=O)c1ccc(Nc2cc(Nc3ccccc3C(=O)NC)c(C(F)(F)F)cn2)c(OC)c1,90*,19
CC(C)n1cc(-c2ccc3cnc(Nc4ccc(-n5cnc(N6CCOCC6)n5)cc4)nc3c2Cl)cn1,53*,3
O=C(Nc1ccc(N2CCOCC2)cc1)c1ccc2nc(-c3cccs3)sc2c1,28,-3
Clc1cc(NCc2nc3ccccc3[nH]2)ncn1,-2,-9
SMILES,ULK1 inh,ASK1 primary
OCCNc1ccnc(N2CCC(N3CCOCC3)CC2)n1,6,-6
CC(C)N(CCNC(=O)c1cnc(Nc2nc3ccccc3n2C)s1)C(C)C,12,-16
Cc1ncn(-c2ccc(N(CC3CC3)c3ncc4cccc(-c5cnn(CC6CC6)c5)c4n3)cc2)n1,99*,-6
CN1CCN(CCNC(=O)c2cccc(CN(C(=O)c3nc4ccc(-c5cn[nH]c5)cc4s3)C3CC3)c2)CC1,53*,-37
NC(c1cccc(Cl)c1)c1nc2ccc(-c3cn[nH]c3)cc2c(=O)[nH]1 (stereo unspecified),2,4
Cc1cc(Nc2ccccc2)nc(-c2ccc(C(=O)N3CCN(C)CC3)cc2)n1,3,-10
c1ccc(CNc2ncnc3nc(Nc4ccccn4)[nH]c23)cc1,-1,6
FC(F)(F)c1cccc(CNc2nc(N3CCN(Cc4ccc5c(c4)OCO5)CC3)nc3c2ncn3C2CCCCC2)c1,8,33
CNC(=O)c1ccccc1Nc1cc(Nc2ccc(C(=O)N(C)C)cc2OC)ncc1C(F)(F)F,88*,1
O=C(Nc1cnn(-c2cccc(CNc3ccc(N4CCOCC4)cc3)c2)c1)Nc1ccccc1Cl,49*,25
O=C(c1cc(Nc2ccc3[nH]ncc3c2)ccn1)N1CCOCC1,-3,-2
N[C@H](Cc1cccc(F)c1)C(=O)Nc1cc(F)c(-c2cn[nH]c2)cc1N1CCC(O)CC1,17,20
CC(C)NC1CCC(Nc2cc(Nc3ccccc3C(N)=O)c(C(F)(F)F)cn2)CC1 (stereo unspecified),29,12
CC(C)CNC(=O)Cc1ccc2c(c1)CC(c1nc3ccc(-c4ccnc(N)n4)cc3[nH]1)CO2 (stereo unspecified),9,9
CC(C)N(CCNc1ncnc2nc(Nc3ncccn3)[nH]c12)C(C)C,26,5
CS(=O)(=O)Nc1ccc(-c2ccnc(Nc3ccc(C(O)(C(F)(F)F)C(F)(F)F)cc3)n2)cc1,33,-29
CCCNC(=O)c1cnc(Nc2ccc(N3CCOCC3)cc2)s1,7,-16
CC(=O)Nc1ccc(Nc2nc(Nc3cnccn3)nc3c2ncn3C(C)C)cc1,61*,8
c1cc(Cn2ccnc2)cc(Nc2nccc(-c3cncc(N4CCOCC4)c3)n2)c1,80*,6
Cc1cnc(Nc2ccc(-n3ccnc3)cc2)nc1NC1CC1,52*,9
CNC(=O)c1cnccc1Nc1cc(Nc2ccc3c(c2)CC(=O)N3)ncc1C(F)(F)F,19,-1
CCCNC(=O)c1ccc(OC)c([N+](=O)[O-])c1,0,.
COCCNc1nccc(-c2ccc(S(C)(=O)=O)cc2)n1,6,3
CN1CCN(c2ncn(-c3ccc(Nc4ncc(F)c(-c5cccc(N6CCOCC6)c5)n4)cc3)n2)CC1,-3,15
O=C(NCCN1CCCCC1)c1cccc(CN(C(=O)c2nc3ccc(-c4cn[nH]c4)cc3s2)C2CC2)c1,9,-2
SMILES,ULK1 inh,ASK1 primary
CC(C)n1cnc2c(NCc3cccnc3)nc(Nc3ccncc3)nc21,-6,-4
c1cc(OCCN2CCCCC2)cc(-c2n[nH]c3ccc(-c4ncn[nH]4)cc23)c1,45*,-12
Cc1cc(-c2ccc(N=Nc3c(S(=O)(=O)O)cc4cc(S(=O)(=O)O)cc(N)c4c3O)c(C)c2)ccc1N=Nc1c(S(=O)(=O)O)cc2cc(S(=O)(=O)O)cc(N)c2c1O,81*,.
O=C1CCCN1CCCNc1nc(Nc2ccncc2)nc2nc[nH]c12,55*,-11
Cc1cc(Nc2ccc(N3CCOCC3)cc2)nc(Nc2ccccc2)n1,7,42*
Cc1ncn(-c2ccc(Nc3ncc4cccc(-c5cncnc5)c4n3)cc2)n1,14,10
COc1ccc(C)cc1NC(=O)Nc1cnn(-c2cccc(C(=O)Nc3cc(OC)c(OC)c(OC)c3)c2)c1,-5,-18
CC(=O)Nc1ccc(Nc2nc(NCCCN3CCCC3=O)nc3c2ncn3-c2ccsc2)cc1,18,-9
COc1cc2nc(Nc3ccc4ncccc4c3)nc(Nc3ccc(N4CCOCC4)cc3)c2cc1OC,2,10
O=C(NCc1cn(-c2ccncc2)nn1)C(O)c1ccc(Cl)cc1 (stereo unspecified),2,5
Oc1cccc2[nH]ccc12,20,.
Cc1cnc(Nc2ccncc2)nc1NCCCN1CCCC1=O,6,-21
CN(C)CCOC(c1ccccc1)c1ccc(Br)cc1 (stereo unspecified),7,.
CC(C)N(CCNc1nc(Nc2ccc3ncccc3c2)nc2nc[nH]c12)C(C)C,17,7
CC(C)n1c(-c2ccc(C(=O)NC3CC3)cc2)nc2c(NCCOc3ccccc3)ncnc21,-25,12
CCN(CC)CCC(=O)N1c2ccccc2Sc2ccc(C(F)(F)F)cc21,45*,.
O=C1CCCN1CCCNc1nc(NCc2cccnc2)c2[nH]cnc2n1,13,10
CC(=O)Nc1ccc(Nc2ccnc(Nc3ccncn3)n2)cc1,68*,16
